Experimental data taken from the supplement of paper PMC9262897, “Low-cost anti-mycobacterial drug discovery using engineered E. coli” (Nature Communications, 2022).
Counter-ions that a name gives are not always drawn. ± gives the standard deviation of the averaged measurements.

Experiments:
Assay in all cases: growth (OD600 after 10 h); higher = more growth (less inhibition)
[1] = system: E. coli TESEC Alr+ wild-type control; settings: compound 0.1 mM; raw OD600 reference: median of DMSO wells 0.241, cell-free background 0.041
Procedure: (§1)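 TESEC Mtb Alr E. coli, or the Alr+ wild-type control, in 384-well plates with Prestwick library compounds at 0.1 mM and 1% DMSO, across arabinose induction levels of 1E3 to 1E7 nM. Growth is read as OD600 after 10 h at 37 °C in triplicate biological replicates.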

[2] = system: E. coli TESEC Mtb Alr; settings: compound 0.1 mM
Procedure: as §1

[3] = system: E. coli TESEC Mtb Asd; settings: compound 0.1 mM
Procedure: (§2)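 TESEC E. coli strains in which the native enzyme is deleted and replaced by arabinose-inducible Mtb Asd, DapB, CysH or TrpD, each grown in its selective medium. Strains were screened against the Prestwick library at 0.1 mM and 1% DMSO in 384-well format at low and high arabinose induction. Growth is read as OD600 after 10 h in triplicate.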

[4] = system: E. coli TESEC Mtb DapB; settings: compound 0.1 mM
Procedure: as §2

[5] = system: E. coli TESEC Alr+ wild-type control; settings: compound 0.1 mM; raw OD600 reference: median of DMSO wells 0.49, cell-free background 0.052
Procedure: (§3)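 TESEC Mtb Alr E. coli (ΔaraC ΔtolC ΔentC Δalr ΔdadX, arabinose-inducible Mtb Alr) or the Alr+ wild-type control strain, grown in defined M9-fructose medium without D-alanine in 96-well plates with Prestwick library compounds at 0.1 mM and 1% DMSO. Low Alr induction is 0.1 µM arabinose and high induction is 10 mM arabinose.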

[6] = system: E. coli TESEC Mtb Alr; settings: compound 0.1 mM; remark: listed apart in the source
Procedure: as §3

[7] = arabinose 1000 nM, raw OD600 reference: median of DMSO wells 0.294, cell-free background 0.041
[8] = arabinose 10000 nM, raw OD600 reference: median of DMSO wells 0.264, cell-free background 0.041
[9] = arabinose 100000 nM, raw OD600 reference: median of DMSO wells 0.201, cell-free background 0.041
[10] = arabinose 1000000 nM, raw OD600 reference: median of DMSO wells 0.193, cell-free background 0.041
[11] = arabinose 10000000 nM, raw OD600 reference: median of DMSO wells 0.146, cell-free background 0.041
[12] = arabinose induction (level): High, raw OD600 reference: median of DMSO wells 0.331, cell-free background 0.041
[13] = arabinose induction (level): Low, raw OD600 reference: median of DMSO wells 0.417, cell-free background 0.041
[14] = arabinose induction (level): High, raw OD600 reference: median of DMSO wells […], cell-free background 0.041
[15] = arabinose induction (level): Low, raw OD600 reference: median of DMSO wells 0.227, cell-free background 0.041
[16] = arabinose 100 nM, raw OD600 reference: median of DMSO wells 0.413, cell-free background 0.052
[17] = arabinose 10000000 nM, raw OD600 reference: median of DMSO wells […], cell-free background 0.052

Row | Compound | growth [1] | growth [2, 7] | growth [2, 8] | growth [2, 9] | growth [2, 10] | growth [2, 11] | growth [3, 12] | growth [3, 13] | growth [4, 14] | growth [4, 15] | growth [5] | growth [6, 16] | growth [6, 17]
1 | CC(=O)OCC(=O)[C@@]12N=C(C)O[C@@H]1C[C@H]1[C@@H]3CCC4=CC(=O)C=C[C@]4(C)[C@H]3[C@@H](O)C[C@@]12C [Deflazacort] | 0.151 ± 0.011 | 0.213 ± 0.009 | 0.256 ± 0.0029 | 0.193 ± 0.02 | 0.168 ± 0.0053 | 0.1533 ± 0.00035 | 0.323 ± 0.083 | 0.396 ± 0.032 | 0.186 ± 0.0061 | 0.23 ± 0.013 | 0.48 ± 0.068 | 0.394 ± 0.0082 | 0.347 ± 0.0046
2 | Clc1cc(Cl)c(OCC#CI)cc1Cl [Haloprogin] | 0.128 ± 0.027 | 0.249 ± 0.015 | 0.197 ± 0.0027 | 0.216 ± 0.004 | 0.137 ± 0.0043 | 0.168 ± 0.0052 | 0.242 ± 0.037 | 0.276 ± 0.095 | 0.245 ± 0.04 | 0.259 ± 0.018 | 0.195 ± 0.037 | 0.386 ± 0.027 | 0.104 ± 0.0032
3 | CC(C[N+](C)(C)C)OC(N)=O (configuration not stated) [Bethanechol chloride] | 0.24 ± 0.0039 | 0.283 ± 0.0042 | 0.28 ± 0.0036 | 0.195 ± 0.014 | 0.222 ± 0.021 | 0.139 ± 0.0046 | 0.373 ± 0.07 | 0.381 ± 0.028 | 0.2 ± 0.024 | 0.242 ± 0.025 | 0.603 ± 0.0074 | 0.438 ± 0.0061 | 0.349 ± 0.006
4 | CN(C)CCOc1ccc(/C(=C(/CCCl)c2ccccc2)c2ccccc2)cc1 [Toremifene] | 0.0414 ± 0.0014 | 0.04087 ± 0.0004 | 0.04003 ± 0.00032 | 0.0409 ± 0.00036 | 0.04023 ± 0.00025 | 0.04073 ± 0.00021 | 0.0528 ± 0.00055 | 0.057 ± 0.0021 | 0.0495 ± 0.0014 | 0.0508 ± 0.001 | 0.0478 ± 0.00064 | 0.0666 ± 0.015 | 0.0577 ± 0.0032
5 | CCCNC(C)C(=O)Nc1c(C)csc1C(=O)OC (configuration not stated) [Articaine hydrochloride] | 0.249 ± 0.0025 | 0.3163 ± 0.0008 | 0.266 ± 0.0049 | 0.213 ± 0.013 | 0.162 ± 0.0036 | 0.147 ± 0.0054 | 0.257 ± 0.064 | 0.442 ± 0.02 | 0.205 ± 0.016 | 0.236 ± 0.043 | 0.47 ± 0.023 | 0.407 ± 0.015 | 0.316 ± 0.021
6 | CCOc1ccc(Cc2nccc3cc(OCC)c(OCC)cc23)cc1OCC [Ethaverine hydrochloride] | 0.0471 ± 0.00059 | 0.0509 ± 0.0018 | 0.0528 ± 0.018 | 0.0664 ± 0.025 | 0.0659 ± 0.033 | 0.0686 ± 0.015 | 0.228 ± 0.0076 | 0.1635 ± 0.0016 | 0.156 ± 0.0076 | 0.165 ± 0.017 | 0.377 ± 0.051 | 0.403 ± 0.0076 | 0.0633 ± 0.0024
7 | C[C@@H]1C[C@H]2[C@@H]3CCC4=CC(=O)C=C[C@]4(C)[C@@]3(Cl)[C@@H](O)C[C@]2(C)[C@@]1(OC(=O)c1ccco1)C(=O)CCl [Mometasone furoate] | 0.203 ± 0.0057 | 0.259 ± 0.031 | 0.223 ± 0.011 | 0.161 ± 0.0059 | 0.0878 ± 0.0027 | 0.152 ± 0.013 | 0.198 ± 0.049 | 0.329 ± 0.082 | 0.297 ± 0.12 | 0.212 ± 0.06 | 0.498 ± 0.036 | 0.415 ± 0.013 | 0.244 ± 0.0054
8 | CC(=O)/N=c1/sc(S(N)(=O)=O)nn1C [Methazolamide] | 0.247 ± 0.0057 | 0.301 ± 0.019 | 0.266 ± 0.0036 | 0.198 ± 0.019 | 0.193 ± 0.0042 | 0.138 ± 0.01 | 0.342 ± 0.034 | 0.447 ± 0.02 | 0.207 ± 0.013 | 0.228 ± 0.01 | 0.438 ± 0.049 | 0.397 ± 0.012 | 0.348 ± 0.027
9 | C[C@@H](O[C@H]1OCCN(Cc2n[nH]c(=O)[nH]2)[C@H]1c1ccc(F)cc1)c1cc(C(F)(F)F)cc(C(F)(F)F)c1 [Aprepitant] | 0.136 ± 0.0085 | 0.107 ± 0.0059 | 0.116 ± 0.033 | 0.0735 ± 0.0056 | 0.0675 ± 0.0089 | 0.0777 ± 0.0096 | 0.0693 ± 0.0052 | 0.0731 ± 0.019 | 0.128 ± 0.015 | 0.089 ± 0.023 | 0.386 ± 0.22 | 0.442 ± 0.012 | 0.0589 ± 0.0033
